The structures appear in SMILES notation. Out of some 290,000 compounds screened, about 27,000 (9.3%) were called active. Rule as the data show it: active = inhibition mostly above about 28% (no sharp cut-off); inactive = mostly below about 43%. This excerpt belongs to a sample that is enriched for actives. Where a SMILES comes first, the peptide text is derived from it. [ ]: non-standard residue; d: D form. The star is where a group is joined. ξ: configuration not given here. Cbz = O=C(OCc1ccccc1)*; ξL = CC(C)CC(N)C(=O)O; ξP = O=C(O)C1CCCN1

This test can be described thus: A qHTS for Small Molecule Inhibitors of Shiga Toxin. Also: 0% is about no effect. The settings on record: Vero cells, Shiga toxin protein synthesis inhibition reporter; at 38.7 µM, hits give high values.
The inhibition is the drop in the measured response relative to a control, in per cent. Turning to `COC(=O)c1cc(C)sc1NC(=O)CC1Nc2ccccc2NC1=O` (centres undefined), the inhibition was 46.2% (inactive).

Consider `COc1ccc(C2(O)C(=O)Nc3ccccc32)cc1` (centres undefined), for which the inhibition was -10.8% (inactive).

For `Cc1cc(N=Nc2ccc3ccccc3c2)ccc1O`, the inhibition was 107% (active).

With `O=C1CCCCN1CCCC(=O)N1CCCC(Nc2ccc(F)cc2)C1` (centres undefined), the inhibition is 7.4% (inactive).

Consider `CCOC(=O)c1cn(Cc2cccc(C)c2)nn1`, for which the inhibition is 1.57% (inactive).

Turning to `FC(F)(F)c1nnc2c3ccccc3c(Cl)nn12`, the inhibition is 5.58% (inactive).

On to `CCOc1ccc(OCCSc2nc3ccccc3n2CC(=O)O)cc1`, for which the inhibition was 1.74% (inactive).

Turning to `CCSCc1nc(N)nc(NCCc2ccccc2)n1`, the inhibition is 15.6% (inactive).

Turning to `COc1ccc(CCNC(=O)CN(C)S(=O)(=O)c2ccc3nc(C)sc3c2)cc1OC`, the inhibition is 16.5% (inactive).

Regarding `C#CC(CCN1CCCCC1)(OC)c1ccccc1` (centres undefined), the inhibition was -17.9% (inactive).

As to `CC1CCCC(C)N1/N=C/c1ccccc1OC(F)F` (centres undefined), the inhibition was -12.3% (inactive).

In the case of `O=C(CCc1nnc(Cc2ccc3c(c2)OCO3)o1)NCCc1ccccc1Cl`, the inhibition was -5.99% (inactive).

As to `Cc1c(Cl)cccc1NC(=S)NCC(O)c1ccccc1` (centres undefined), the inhibition was 8.12% (inactive).

Take `COc1cccc(C(=O)c2cc3ccc(O)cc3oc2=O)c1`: the inhibition is 21.7% (inactive).

Regarding `CN(C)S(=O)(=O)c1ccc(N2CCCC2)c(C(=O)Nc2cccc(F)c2)c1`, the inhibition is -10.4% (inactive).

In the case of `COc1ccc(CNC(=O)COc2cccnc2[N+](=O)[O-])cc1`, the inhibition is -2.63% (inactive).

On to `O=C(Cn1cnc2c(cnn2-c2ccccc2)c1=O)NCc1ccccc1`, for which the inhibition is 31.9% (inactive).

As for `Cc1ccc(NC(=O)CN(C)Cc2ccc(F)cc2)c([N+](=O)[O-])c1`, the inhibition is 19.4% (inactive).

Take `COc1ccc(CNc2nccs2)cc1`: the inhibition was -0.77% (inactive).

Regarding `CC(=O)Nc1ccc(/C=C/C(=O)c2ccccc2)cc1`, the inhibition was 58.1% (active).

Consider `Cc1c(Cl)cccc1NC(=O)[C@@]1(CC(=O)O)CC(/C=C/c2ccccc2)=NO1`, for which the inhibition was 4.14% (inactive).

For `CC(=O)NCCC(=O)Nc1cc(S(=O)(=O)N2CCCCC2)ccc1Oc1cccc(C)c1`, the inhibition is -10.6% (inactive).

Consider `COc1ccc(C2CC(=O)NC(=O)C2)cc1`, for which the inhibition was 1.04% (inactive).

Regarding `CCCNC(=O)c1c(N)n(-c2ccc(S(N)(=O)=O)cc2)c2nc3ccccc3nc12`, the inhibition was -14.1% (inactive).

With `Cc1ccc(N=Nc2c(C)[nH]n(-c3ccccc3)c2=O)cc1`, the inhibition was 25.5% (inactive).

For the compound `CCc1ccc(S(=O)(=O)Nc2cc3c(cc2N2CCCCC2)n(C)c(=O)c(=O)n3C)cc1`, the inhibition is -14.2% (inactive).

Regarding `COc1ccc(-c2ccc(CCC(=O)O)n2NC(=O)c2ccc(C(C)(C)C)cc2)cc1`, the inhibition is 21% (active).

For the compound `CC(=O)Nc1ccc(NC(=O)C2CCCN2S(=O)(=O)c2cccc(C(F)(F)F)c2)cc1` (centres undefined), the inhibition was -1.36% (inactive).

`COc1ccc(OC)c(S(=O)(=O)n2c([N+](=O)[O-])cnc2C)c1`: the inhibition was -7.62% (inactive).

Take `CCOC(=O)c1c(-c2ccccc2)csc1NC(=S)NC(=O)c1ccccc1`: the inhibition is -2.96% (inactive).

Take `CC(C)CC(NC(=O)C1CCCN1C(=O)[C@@H](C)NC(=O)OCc1ccccc1)C(=O)NCC(N)=O` (some centres undefined) (Cbz-[dA][ξP][ξL]G-NH2): the inhibition was -3.42% (inactive).

For `COc1ccccc1CC(=O)Nc1ccc(F)cc1F`, the inhibition was 1.11% (inactive).

For `COc1cccc(NC(=O)CN2CCN(CC(=O)Nc3ccccc3Cl)CC2)c1`, the inhibition is -8.02% (inactive).

Take `COc1ccc2oc(=O)cc(-c3cc4ccccc4o3)c2c1`: the inhibition is -7.01% (inactive).

With `Cc1ccc(NC(=O)CSCC(=O)NC2CCCCC2)cc1`, the inhibition was 5.95% (inactive).

As for `O=C(Cc1ccccc1)NCc1ccc(F)cc1`, the inhibition was 55.7% (active).

Consider `C/[N+]([O-])=C\c1ccc([N+](=O)[O-])o1`, for which the inhibition was -7.77% (inactive).

As for `COc1ccc(C2CC(c3cccs3)=NN2C(=O)COC(=O)c2cc3ccccc3cc2O)cc1OC` (centres undefined), the inhibition was -13.7% (inactive).

For the compound `COc1ccc(-c2c3c(=O)n(C)c(=O)n(C)c3cn2-c2cccc(OC)c2)cc1`, the inhibition was 4.73% (inactive).

Regarding `CCOC(=O)c1cnc(SCc2nc(N)nc(Nc3ccc(OC)cc3)n2)nc1N`, the inhibition was 19.9% (inactive).

In the case of `CC1(C)Cc2c(sc(NC(=O)C(=O)N3CCOCC3)c2C#N)CO1`, the inhibition was -10.6% (inactive).

Regarding `CC(=O)n1c(C=Nc2ccccc2)c(O)c2ccccc21`, the inhibition was 49.2% (active).

Turning to `NC(=O)c1ccc(NC(=O)COC(=O)c2c3c(nc4ccccc24)/C(=C\c2ccc4c(c2)OCO4)CCC3)cc1`, the inhibition is 59.8% (active).

On to `CCNS(=O)(=O)c1ccc(CCC(=O)N2CCN(c3ccc(OC)cc3)CC2)cc1`, for which the inhibition was 13.1% (inactive).

In the case of `COc1cccc(NC(=O)COC(=O)CCOc2ccccc2OC)c1`, the inhibition is -8.03% (inactive).

For the compound `O=C(C1CCN(S(=O)(=O)c2ccc(Br)s2)CC1)N1CCN(c2ccccc2)CC1`, the inhibition was 14.2% (inactive).

Turning to `NS(=O)(=O)c1cccnc1Nc1cccc(Cl)c1`, the inhibition is 15.1% (inactive).

For `CCOc1ccccc1Nc1ccc2nonc2c1[N+](=O)[O-]`, the inhibition is -7.22% (inactive).

For the compound `COc1cc(NC(=O)CSc2ccc(-c3cccnc3)nn2)cc(OC)c1`, the inhibition is 15.3% (inactive).

Take `Cc1cc(CN(C)C(=O)c2cc(COc3ccc(C)c(C)c3)on2)n[nH]1`: the inhibition was 59.9% (active).

As for `CC(C)(C)C1CCC(=NNC(=O)c2cc(-c3ccccc3)n[nH]2)CC1` (centres undefined), the inhibition was 5.96% (inactive).

In the case of `Cc1cc(NC(=O)CSc2nc(=O)cc(N)n2-c2ccc(F)cc2)no1`, the inhibition is 9.91% (inactive).

Turning to `COc1ccc(C=Nc2cccc3ncccc23)cc1`, the inhibition was -17.4% (inactive).

Turning to `COc1ccc(C(=O)C2CCCN(C(=O)c3cc(C)on3)C2)cc1F` (centres undefined), the inhibition is -1.62% (inactive).

`O=C(CCC(=O)n1ncc2ccccc21)NCc1ccccc1Cl`: the inhibition was -2.08% (inactive).

Consider `CC(NCCc1ccc(S(N)(=O)=O)cc1)C(=O)NCc1ccccc1` (centres undefined), for which the inhibition was 45.3% (inactive).

Consider `Cc1ccccc1Nc1c([N+](=O)[O-])ccc2nonc12`, for which the inhibition was -12% (inactive).

As for `COc1ccc2[nH]c(=O)c(CN(Cc3cccnc3)S(=O)(=O)c3ccccc3F)cc2c1`, the inhibition was -10.7% (inactive).

As for `O=C(Nc1ccc(Br)cn1)c1ccc([N+](=O)[O-])o1`, the inhibition is 50.9% (active).

Regarding `CCOC(=O)CSc1nc2sc3c(c2c(=O)[nH]1)CC(C)(C)OC3`, the inhibition was -6.92% (inactive).

In the case of `CN(Cc1cccnc1)C(=O)c1cc(COc2ccc3ncccc3c2)on1`, the inhibition was 21.5% (inactive).

Regarding `CS(=O)(=O)N1CCc2cc(C(=O)Nc3ccccc3Br)ccc21`, the inhibition was 50.7% (active).

Regarding `O=C(NCc1cccnc1)c1ccccc1NC(=O)c1c(F)cccc1F`, the inhibition is -17.6% (inactive).

Consider `COc1ccc(CCNC(=O)C(=O)NCc2ccccc2C)cc1OC`, for which the inhibition was -10.9% (inactive).

As for `O=C(O)C1CCCN1C1=NS(=O)(=O)c2ccccc21` (centres undefined), the inhibition is -13.3% (inactive).

`COc1ccc2oc(C(=O)NCC(Cc3ccccc3)N(C)C)c(C)c2c1` (centres undefined): the inhibition was 19.2% (inactive).

Regarding `CCSc1nc(O)c(C(c2cccc(OC)c2)c2c(O)nc(SCC)[nH]c2=O)c(=O)[nH]1`, the inhibition was 19.1% (inactive).

For the compound `Cc1ccc(NS(=O)(=O)c2cn(C)c(=O)n(C)c2=O)c(C)c1`, the inhibition was 3.31% (inactive).

For `O=C(N/N=C/c1c(O)n(C2CC2)c(=S)[nH]c1=O)c1ccccc1`, the inhibition is 84.6% (active).

In the case of `CN(C(=O)c1ccno1)c1nnc(-c2cccnc2)s1`, the inhibition is 5.36% (inactive).

With `COc1ccc(-c2ocnc2C(=O)Nc2ccc3c(c2)CCC3)cc1`, the inhibition is -10.8% (inactive).

As for `Cc1ccc(NC(=O)Nc2ccc3oc(C)nc3c2)cc1`, the inhibition is 144% (active).

With `O=C(CSc1n[nH]c(=O)n1-c1ccccc1)Nc1ccccc1C(F)(F)F`, the inhibition was -2.01% (inactive).

Consider `Cc1ccc2c(c1)NCC(C(=O)NC1CCC(C)CC1)O2` (centres undefined), for which the inhibition was 64.8% (active).

For the compound `Cn1c(=O)c2c(nc(OCc3cccnc3)n2Cc2ccccc2)n(C)c1=O`, the inhibition is 39.2% (active).

Consider `C=CCNc1cnn(-c2ccc(C)cc2)c(=O)c1Cl`, for which the inhibition was 127% (active).

For `O=Cc1c(NCCc2cccc(F)c2)c2ccccc2[nH]c1=O`, the inhibition was -25% (inactive).

In the case of `Cc1cc2nc(C)n(CCCNC(=O)Nc3ccccc3)c2cc1C`, the inhibition is 9% (inactive).

As for `COC(=O)CSc1nc(C)c2ccc(OC)cc2n1`, the inhibition was 44.6% (active).

With `COc1cc(C(=O)OCc2ccc([N+](=O)[O-])cc2)cc(OC)c1OC`, the inhibition was -13.3% (inactive).

As for `CC(C)c1nc2cc(C(=O)NC(C)c3cnn(C)c3)ccc2o1` (centres undefined), the inhibition is 20.7% (inactive).

Regarding `COc1ccc(-c2nn(-c3ccccc3)cc2/C=N/Nc2ccccn2)cc1OC`, the inhibition is 24.4% (active).

In the case of `COc1ccc(/C=C2\CCc3ccccc3C2=O)c(OC)c1OC`, the inhibition was 77.4% (active).

In the case of `Cc1ccc(-n2cc3ccc([N+](=O)[O-])cc3n2)cc1`, the inhibition is 57.1% (active).

As to `CCc1ccc(CNC(=O)CCc2nc(-c3cccs3)no2)cc1`, the inhibition was -8.04% (inactive).

For the compound `COc1ccc(CNC(=O)CN(c2ccc(OC)c(Cl)c2)S(=O)(=O)c2ccc(C)cc2)cc1`, the inhibition was 15.2% (inactive).

As for `COc1ccc2c(c1)cc1n2CCN=C1NN`, the inhibition was 170% (active).

Consider `CCOC(=O)c1sc(NC(=O)c2ccncc2)nc1C`, for which the inhibition was 11% (inactive).

In the case of `Clc1ccc(-c2cc(-c3ccccn3)on2)c(Cl)c1`, the inhibition is 48.1% (inactive).

For `Cc1ccc(-c2cn3cc(C)ccc3n2)cc1`, the inhibition was -49.3% (inactive).

For `COc1nnc(-c2ccc(C)c(S(=O)(=O)N(C)C)c2)c2ccccc12`, the inhibition is 22.7% (inactive).

For `Cc1ccccc1-c1nnn(CC(=O)c2ccc(S(=O)(=O)N3CCCC3)cc2)n1`, the inhibition was -5.14% (inactive).

On to `CN(C)Cc1c(C(=O)N/N=C/c2ccccc2OCc2ccc(F)cc2)nnn1-c1nonc1N`, for which the inhibition was -7.12% (inactive).

`Cc1ccc(C2Nc3cccc4cccc(c34)N2)cc1`: the inhibition is -10.1% (inactive).

(Values after PubChem BioAssay AID2315 (National Center for Advancing Translational Sciences (NCATS), 2010).)
